# Test results reported in the supplement of paper PMC8728848.
# The sample as a whole holds a higher share of the strongest signals than the screen did.
# B1: Als3-41 (Candida albicans) (protein)
# chain: KTITGVFNSFNSLTWSNAATYNYKGPGTPTWNAVLGWSLDGTSASPGDTFTLNMPCVFKFTTSQTSVDLTAHGVKYATCQFQAGEEFMTFSTLTCTVSNTLTPSIKALGTVTLPLAFNVGGTGSSVDLEDSKCFTAGTNTVTFNDGGKKISINVDFERSNVDPKGYLTDSRVIPSLNKVSTLFVAPQCANGYTSGTMGFANTYGDVQIDCSNIHVGITKGLNDWNYPVSSESFSYTKTCSSNGIFITYKNVPAGYRPFVDAYISATDVNSYTLSYANEYTCAGGYWQRAPFTLRWTGYRNSDAGSNGIVIVATTRTVTDSTTAVTTLPFDPNRDKTKTIEILKPIPTTTITTSYVGVTTSYLTKTAPIGETATVIVD
# Legend:
# Test in all cases: glycan array binding signal (z-score within array); higher = stronger binding
# Conditions in all cases: glycan notation: IUPAC condensed, linker removed
# [1] = target: Gal(b1-4)GlcNAc(b1-3)Gal(b1-4)GlcNAc(b1-3)Gal(b1-4)GlcNAc(b1-3)Gal(b1-4)GlcNAc(b1-3)Gal(b1-4)GlcNAc(b1-2)[Gal(b1-4)GlcNAc(b1-3)Gal(b1-4)GlcNAc(b1-3)Gal(b1-4)GlcNAc(b1-3)Gal(b1-4)GlcNAc(b1-3)Gal(b1-4)GlcNAc(b1-6)]Man(a1-6)[Gal(b1-4)GlcNAc(b1-3)Gal(b1-4)GlcNAc(b1-3)Gal(b1-4)GlcNAc(b1-3)Gal(b1-4)GlcNAc(b1-3)Gal(b1-4)GlcNAc(b1-2)Man(a1-3)]Man(b1-4)GlcNAc(b1-4)[Fuc(a1-6)]GlcNAc
# In short: (§1)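 Glycan array data were curated from 3228 arrays in the Consortium for Functional Glycomics database and kept only where the protein sequence was available. Glycan names were converted to IUPAC-condensed notation, and columns mapping to the same glycan were averaged. The binding signal is a within-array Z-score, averaged across arrays of the same protein sequence at different concentrations or buffers and across linkers. Negative Z-scores can be read as non-binding.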
# [2] = target: Gal(b1-4)GlcNAc(b1-3)[Fuc(a1-3)GlcNAc(b1-6)]Gal(b1-4)Glc
# In short: as §1
# Gal3S(b1-4)Glc6S = target: Gal3S(b1-4)Glc6S
# In short: as §1
# GalNAc(b1-4)GlcNAc = target: GalNAc(b1-4)GlcNAc
# In short: as §1
# GalNAc(b1-4)GlcNAc6S = target: GalNAc(b1-4)GlcNAc6S
# In short: as §1
# [3] = target: GlcNAc(b1-2)[GlcNAc(b1-4)]Man(a1-3)[GlcNAc(b1-4)][GlcNAc(b1-2)[GlcNAc(b1-6)]Man(a1-6)]Man(b1-4)GlcNAc(b1-4)[Fuc(a1-6)]GlcNAc
# In short: as §1
# [4] = target: GlcNAc(b1-3)Gal(b1-4)GlcNAc(b1-2)[GlcNAc(b1-3)Gal(b1-4)GlcNAc(b1-6)]Man(a1-6)[GlcNAc(b1-3)Gal(b1-4)GlcNAc(b1-2)Man(a1-3)]Man(b1-4)GlcNAc(b1-4)GlcNAc
# In short: as §1
# [5] = target: GlcNAc(b1-3)Gal(b1-4)GlcNAc(b1-3)Gal(b1-4)GlcNAc(b1-2)Man(a1-3)[GlcNAc(b1-3)Gal(b1-4)GlcNAc(b1-3)Gal(b1-4)GlcNAc(b1-2)Man(a1-6)]Man(b1-4)GlcNAc(b1-4)GlcNAc
# In short: as §1
# [6] = target: GlcNAc(b1-3)Gal(b1-4)GlcNAc(b1-3)Gal(b1-4)GlcNAc(b1-3)Gal(b1-4)GlcNAc(b1-2)Man(a1-3)[GlcNAc(b1-3)Gal(b1-4)GlcNAc(b1-3)Gal(b1-4)GlcNAc(b1-3)Gal(b1-4)GlcNAc(b1-2)Man(a1-6)]Man(b1-4)GlcNAc(b1-4)[Fuc(a1-6)]GlcNAc
# In short: as §1
# GlcNAc(b1-3)Man = target: GlcNAc(b1-3)Man
# In short: as §1
# GlcNAc(b1-4)GlcNAc = target: GlcNAc(b1-4)GlcNAc
# In short: as §1
# Kdn(a2-3)Gal(b1-4)GlcNAc = target: Kdn(a2-3)Gal(b1-4)GlcNAc
# In short: as §1
# [7] = target: Man(a1-2)Man(a1-6)[Man(a1-3)]Man(a1-6)[Man(a1-2)Man(a1-2)Man(a1-3)]Man(b1-4)GlcNAc(b1-4)GlcNAc
# In short: as §1
# Neu5Ac(a2-3)Gal = target: Neu5Ac(a2-3)Gal
# In short: as §1
# [8] = target: Neu5Ac(a2-3)Gal(b1-3)GalNAc(b1-4)[Neu5Ac(a2-3)]Gal(b1-4)Glc
# In short: as §1
# [9] = target: Neu5Ac(a2-3)Gal(b1-4)GlcNAc(b1-2)Man
# In short: as §1
# [10] = target: Neu5Ac(a2-3)Gal(b1-4)GlcNAc(b1-2)Man(a1-3)[Neu5Ac(a2-3)Gal(b1-4)GlcNAc(b1-2)Man(a1-6)]Man(b1-4)GlcNAc(b1-4)[Fuc(a1-6)]GlcNAc
# In short: as §1
# [11] = target: Neu5Ac(a2-3)Gal(b1-4)GlcNAc(b1-3)Gal(b1-4)GlcNAc(b1-3)Gal(b1-4)GlcNAc(b1-2)Man(a1-3)[Neu5Ac(a2-3)Gal(b1-4)GlcNAc(b1-3)Gal(b1-4)GlcNAc(b1-3)Gal(b1-4)GlcNAc(b1-2)Man(a1-6)]GalNAc
# In short: as §1
# [12] = target: Neu5Ac(a2-3)GalNAc(b1-4)GlcNAc
# In short: as §1
# [13] = target: Neu5Ac(a2-6)Gal(b1-4)GlcNAc(b1-2)Man(a1-3)Man(b1-4)GlcNAc(b1-4)GlcNAc
# In short: as §1
# [14] = target: Neu5Ac(a2-6)Gal(b1-4)GlcNAc(b1-2)Man(a1-3)[Man(a1-6)]Man(b1-4)GlcNAc(b1-4)GlcNAc
# In short: as §1
# [15] = target: Neu5Ac(a2-8)Neu5Ac(a2-3)[Gal(b1-3)GalNAc(b1-4)]Gal(b1-4)Glc
# In short: as §1
# [16] = target: Neu5Gc(a2-8)Neu5Gc(a2-6)Gal(b1-4)GlcNAc
# In short: as §1
binder,measurement,setting,value
B1,glycan array binding signal (z-score),[1],-0.117
same,glycan array binding signal (z-score),[2],-0.31
same,glycan array binding signal (z-score),Gal3S(b1-4)Glc6S,-0.151
same,glycan array binding signal (z-score),GalNAc(b1-4)GlcNAc,0.551
same,glycan array binding signal (z-score),GalNAc(b1-4)GlcNAc6S,1.79
same,glycan array binding signal (z-score),[3],-0.311
same,glycan array binding signal (z-score),[4],1.97
same,glycan array binding signal (z-score),[5],2.21
same,glycan array binding signal (z-score),[6],1.72
same,glycan array binding signal (z-score),GlcNAc(b1-3)Man,0.501
same,glycan array binding signal (z-score),GlcNAc(b1-4)GlcNAc,1.79
same,glycan array binding signal (z-score),Kdn(a2-3)Gal(b1-4)GlcNAc,-0.355
same,glycan array binding signal (z-score),[7],-0.239
same,glycan array binding signal (z-score),Neu5Ac(a2-3)Gal,-0.322
same,glycan array binding signal (z-score),[8],-0.31
same,glycan array binding signal (z-score),[9],0.213
same,glycan array binding signal (z-score),[10],-0.35
same,glycan array binding signal (z-score),[11],6.54
same,glycan array binding signal (z-score),[12],-0.224
same,glycan array binding signal (z-score),[13],-0.296
same,glycan array binding signal (z-score),[14],-0.268
same,glycan array binding signal (z-score),[15],-0.006
same,glycan array binding signal (z-score),[16],-0.217
